# Source: PubChem BioAssay (NCATS)
# Results filed as inconclusive are left out. Entries that show only a call come without a potency. Active and inactive are the calls of the source. Calls come from the whole dose curve; as a rule, active = well fitted inhibition curve with a large enough effect; inconclusive = small, poorly fitted or top-dose-only effect; inactive = no such curve, though single readings can be large or run the other way.
# Experiment: Counterscreen qHTS for small molecule stabilizers of the endoplasmic reticulum resident proteome: GLuc-NoTag assay (AID 1508627)
# Details: Gaussia luciferase NoTag secretion counterscreen, luminescence, thapsigargin 100 nM for final 4 h; series mostly up to 76.4 µM
# Source text: Assay Provider: Brandon K. Harvey Ph.D.
# National Institute on Drug Abuse, National Institutes of Health, Baltimore, MD
# Endoplasmic reticulum (ER) dysregulation is associated with human pathologies including neurodegenerative, cardiovascular, muscular, and diabetic conditions. Maintenance of ER calcium is critical for functions of the ER and its depletion can lead to loss of ER resident proteins, in a process termed exodosis. Therapeutic compounds capable of attenuating the redistribution of ER proteins under pathological conditions may slow or stop disease progression. To identify such compounds, we performed a quantitative high-throughput screen (qHTS) using the SERCaMP assay, which monitors secretion of ER resident proteins triggered by calcium depletion.
# SERCaMP was initially developed as a reporter of ER calcium homeostasis using a Gaussia luciferase with a modified signal peptide and carboxy-terminus (GLuc-SERCaMP), modifications that confer secretion of the reporter in response to ER calcium depletion (Henderson et al., 2014). The assay was used to screen 9,501 compounds, including a collection of drugs approved by the FDA (US), EMA (EU), NHI (Japan), and HC (Canada) regulatory agencies (Huang et al., 2011). Since the SERCaMP reporter reflects the exodosis phenomenon (Trychta et al., 2018a), compounds identified in the screen have the potential to prevent exodosis by different mechanisms such as stabilizing ER calcium or augmenting ERS retrieval.
# 1. Henderson, M.J., Wires, E.S., Trychta, K.A., Richie, C.T., and Harvey, B.K. (2014). SERCaMP: a carboxy-terminal protein modification that enables monitoring of ER calcium homeostasis. Mol Biol Cell 25, 2828-2839.
# 2. Huang, R., Southall, N., Wang, Y., Yasgar, A., Shinn, P., Jadhav, A., Nguyen, D.T., and Austin, C.P. (2011). The NCGC pharmaceutical collection: a comprehensive resource of clinically approved drugs enabling repurposing and chemical genomics. Sci Transl Med 3, 80ps16.
# 3. Trychta, K.A., Back, S., Henderson, M.J., and Harvey, B.K. (2018a). KDEL Receptors Are Differentially Regulated to Maintain the ER Proteome under Calcium Deficiency. Cell Rep 25, 1829-1840 e1826.
# SEQUENCE No. (1, 2, 3, etc.); […] (e.g., Cells, Incubation, Reagent, etc.); VALUE and DESCRIPTION.
# 1; Reagent; 5 uL; 1000 SH-SY5Y cells per wells
# 3; Compound; 23 nL; Control inhibitor / compound library
# 5; Reagent; 100 nM; Thapsigargin
# 7; Reagent; 1 uL; 0.5x coelenterazine
# 8; Detection; Luminescence; ViewLux imaging system
# NOTES (numbers refer to sequence above)
# 1; SH-SY5Y human neuroblastoma cells stably expressing the constitutively secreted GLuc (SH-SY5Y-GLuc-NoTag) cells were seeded in 1,536 well white tissue culture treated plates (Corning, Cat# 7464) in DMEM-high glucose-sodium pyruvate (ThermoFisher Scientific, Cat #10569) supplemented with 10% bovine growth serum (Hyclone), 10 U/ml penicillin (Gibco), 10 ug/ml streptomycin (Gibco), and 20 mM HEPES.
# 2; Assay plates were incubated for 5 hour at 37C in a humidified incubator containing 5% CO2.
# 4; Cells were then incubated for 19 hours at 37C, 5% CO2.
# 5; Thapsigargin was added at 100 nM to deplete ER calcium stores.
# 6; Cells were incubated for 4 hour (37 °C, 5% CO2)
# 7; Gaussia luciferase in the medium was measured by adding 1 ul of 0.5x coelenterazine (final concentration 0.07x) prepared in Gaussia Luciferase Glow Assay Buffer (Pierce), without addition of the Cell Lysis Buffer Reagent.
# 8; Luminescence was measured using a ViewLux CCD imaging system (Perkin Elmer) equipped with clear filters. […] The same controls were also used for the calculation of the Z' factor, a measure of assay quality control, as previously described (Zhang et al., 1999). For the initial validation of activity in the SERCaMP assays, hits from the primary screen were assayed again at 11-concentrations (1.3 nM - 76.6 uM). SH-SY5Y-GLuc-SERCaMP cells were assayed for ER Ca2+ depletion as outlined above.
# 1. Zhang, J.H., Chung, T.D., and Oldenburg, K.R. (1999). […]
# Potency is the fitted concentration of half-maximal effect.
row,Compound,Potency
1,COC(=O)c1c(Cl)c(Cl)c(C(=O)OC)c(Cl)c1Cl,inactive
2,Cc1nc2n(c(=O)c1CCN1CCC(C(=O)c3ccc(F)cc3)CC1)CCS2,inactive
3,CC(C)(c1ccc(O)cc1)c1ccc(O)cc1,inactive
4,CCOc1ncc(F)c(=O)[nH]1,inactive
5,CN(C)CCOC(c1ccccc1)c1ccc(Br)cc1 (centres undefined),inactive
6,Clc1ccc2c(c1)N=C(N1CCNCC1)c1ccccc1N2,inactive
7,O=C(NO)c1ccccc1,inactive
8,CC(C)C[C@@H]1[C@H](c2ccccc2)OC(=O)N1CCCN1CCCCCC1,inactive
9,Cc1onc(-c2ccccc2)c1C(=O)Cl,inactive
10,CCOC(=O)c1ccc(O)c(O)c1,inactive
11,CC(C)OC(=O)c1cc2c(OCC(O)CNC(C)(C)C)cccc2[nH]1 (centres undefined),inactive
12,C[C@H](N)C(=O)N[C@@H](C)C(=O)NC1[C@H]2CN(c3nc4c(cc3F)c(=O)c(C(=O)O)cn4-c3ccc(F)cc3F)C[C@@H]12 (some centres undefined),inactive
13,Cc1cc2nc3ccc(=[N+](C)C)cc-3sc2cc1N,35.5 µM (active)
14,CC(C)(C)c1ccc(O)c(O)c1,inactive
15,CCC(=O)O[C@H]1[C@H](O[C@@H]2[C@@H](C)[C@H](O[C@H]3C[C@@](C)(OC)[C@@H](O)[C@H](C)O3)[C@@H](C)C(=O)O[C@H](CC)[C@@](C)(O)[C@H](O)[C@@H](C)C(=O)[C@H](C)C[C@@]2(C)O)O[C@H](C)C[C@@H]1N(C)C,inactive
16,C[C@H]1C[C@H](O)c2ccsc2S1(=O)=O,inactive
17,O=C(O)Cn1cnnn1,inactive
18,CN1CCC(N(Cc2cccs2)c2ccccc2)CC1,inactive
19,O=C1CC(c2ccc(Cl)cc2)CC(=O)N1,inactive
20,Fc1ccc(C(c2ccc(F)cc2)N2CCNCC2)cc1,inactive
21,CC(CC1c2ccccc2CCc2ccccc21)CN(C)C (centres undefined),inactive
22,N[C@@H](Cc1cc(I)c(O)c(I)c1)C(=O)O,inactive
23,CN1CCC(Nc2ncc3ncnc(Nc4ccc(F)c(Cl)c4)c3n2)CC1,inactive
24,O=C1NC(c2cccc([N+](=O)[O-])c2)=CCN1c1ccccc1O,inactive
